# Laboratory results from PubChem BioAssay (Tox21).
# Unmarked numbers belong to inactive results. Entries that show only a call come without a potency. The source made the active and inactive calls. Calls come from the whole dose curve.
# Test: qHTS assay to identify small molecule agonists of the sonic hedgehog signaling (Shh) pathway (AID 1259368);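 note: NIH/3T3-derived 3T3Gli1-Luc cells carrying a stable Gli1-driven firefly luciferase reporter; nearly all actives have a fitted effect of over 15% in size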
# Settings: NIH/3T3 Gli1-Luc reporter, luciferase, 24 h; series mostly up to 92.4 µM
# Summary of the method: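 Hedgehog pathway agonism scored by increased firefly luciferase luminescence in 3T3Gli1-Luc cells treated 24 hr at 37 C; detection used a 30 min room-temperature reagent incubation.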
Structure (SMILES),Potency,activity change
O=c1[nH]c(=O)n([C@H]2O[C@H](CO)[C@@H](O)[C@@H]2O)cc1/C=C\Br,inactive,–
C=C(C)C(=O)NCCC[N+](C)(C)C,inactive,–
NCCN1CCNC1=O,inactive,–
Cc1cc(C)c(NC(=O)CN(CC(=O)O)CC(=O)O)c(C)c1Br,inactive,–
CCCC(=O)O[C@]1(C(=O)CCl)[C@@H](C)C[C@H]2[C@@H]3CCC4=CC(=O)C=C[C@]4(C)[C@@]3(F)C(=O)C[C@@]21C,inactive,–
CCC(C)OC(=O)N1CCCCC1CCO (stereo unspecified),inactive,–
CCCCCCC(=O)OCC,inactive,–
O=C(O)c1ccc[n+]([O-])c1,inactive,–
CC(C)COC(=O)c1ccccc1O,inactive,–
COc1ccc2cc(C=O)ccc2c1,inactive,–
COc1cccc(Br)c1,inactive,–
CC1=CCC2C(C1)C2(C)C (stereo unspecified),inactive,–
C=C[Si](OC)(OC)OC,inactive,–
CC(C)CCCC(C)NCCC(C)C (stereo unspecified),inactive,–
CSc1nc(NC2CC2)nc(NC(C)(C)C)n1,inactive,–
CC(C)c1cccc(C(C)C)c1N,inactive,–
CC(=O)CCc1ccc(O)cc1,inactive,–
C1C2OC2C2C1C1CC2C2OC12 (stereo unspecified),inactive,–
CC1=CC(C)C(C=O)C(C)C1 (stereo unspecified),inactive,–
CNc1ncnc2nc[nH]c12,inactive,–
Cn1ccc2cc3c(cc21)CCN3C(=O)Nc1cccnc1,–,"11% [at 18.9 µM, hits give high values]"
CC/C=C\CCCCO,inactive,–
c1ccc2cnncc2c1,inactive,–
NC(=O)c1c(Cl)cccc1Cl,inactive,–
COc1cc(CCC(C)=O)ccc1O,inactive,–
COc1cc(C(=O)N2CCOCC2)cc(OC)c1OC,inactive,–
